# Experimental data reported in PubChem BioAssay AID1159580 (chemical genetic matrix, 2015).
# About 2,000 (36%) of roughly 5,500 compounds were called active. About 18% were inconclusive and are not listed. The list shows a part of the results. A number with no mark means an inactive call. Cut-off read from the data, not from the text of the source: active = normalized growth mostly below about 0.91 (no sharp cut-off); inconclusive = no clear call, values can overlap the other calls; inactive = mostly above about 0.92.
# Experiment: chemical genetic growth profiling, strain panel (AID 1159580);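 note: tested at 20 µM; growth read once vehicle control cultures reached saturation at 30 °C; 1 = growth at the plate median or of vehicle wells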
# Conditions: S. cerevisiae deletion strains, growth OD
# [1] = locus YHR030C, strain SLT2, stronger effect = lower value
# [2] = locus YHR079C, strain IRE1, stronger effect = lower value
# [3] = locus YJL095W, strain BCK1, stronger effect = lower value
# [4] = locus YJR066W, strain TOR1, stronger effect = lower value
# [5] = locus YLR113W, strain HOG1, stronger effect = lower value
# [6] = locus YNL183C, strain NPR1, stronger effect = lower value
# [7] = locus YOR231W, strain MKK1, stronger effect = lower value
# [8] = locus YPL256C, strain CLN2, stronger effect = lower value
smiles,measurement,setting,value
CC(O)C(C)OC(=O)[C@@H]1C[C@@H]2c3cccc4c3c(cn4C(C)C)C[C@H]2N(C)C1 (some centres undefined),normalized growth,"locus YAL040C, strain CLN3, stronger effect = lower value",0.977
same,normalized growth,"locus YCL061C, strain MRC1 (second series), stronger effect = lower value",0.98
same,normalized growth,"locus YDR363W, strain ESC2, stronger effect = lower value",0.996
same,normalized growth,"locus YER002W, strain NOP16, stronger effect = lower value",1
same,normalized growth,"locus YNL175C, strain NOP13, stronger effect = lower value",1
same,normalized growth,"locus YNL197C, strain WHI3, stronger effect = lower value",0.991
same,normalized growth,"locus YNL224C, strain SQS1, stronger effect = lower value",1.01
same,normalized growth,"locus YNL322C, strain KRE1, stronger effect = lower value",0.973
same,normalized growth,"locus YOR083W, strain WHI5 (second series), stronger effect = lower value",0.99
same,normalized growth,"locus YPL055C, strain LGE1, stronger effect = lower value",1
C[C@@H]1CC2C3CCC4=CC(=O)C=C[C@]4(C)[C@@]3(F)[C@@H](O)C[C@]2(C)[C@@]1(O)C(=O)CO (some centres undefined),normalized growth,"locus YAL021C, strain ccr4, stronger effect = lower value",0.96
same,normalized growth,"locus YAL026C, strain drs2, stronger effect = lower value",0.988
same,normalized growth,"locus YAL030W, strain snc1, stronger effect = lower value",0.969
same,normalized growth,"locus YBL061C, strain skt5, stronger effect = lower value",0.976
same,normalized growth,"locus YBR009C, strain hhf1, stronger effect = lower value",0.989
same,normalized growth,"locus YBR023C, strain chs3, stronger effect = lower value",0.999
same,normalized growth,"locus YBR171W, strain sec66, stronger effect = lower value",0.947
same,normalized growth,"locus YBR231C, strain swc5, stronger effect = lower value",0.978
same,normalized growth,"locus YBR279W, strain paf1, stronger effect = lower value",1
same,normalized growth,"locus YCL011C, strain gbp2, stronger effect = lower value",0.988
same,normalized growth,"locus YCL016C, strain dcc1, stronger effect = lower value",1.03
same,normalized growth,"locus YCL069W, strain vba3, stronger effect = lower value",0.975
same,normalized growth,"locus YCR088W, strain abp1, stronger effect = lower value",0.978
same,normalized growth,"locus YDL005C, strain med2, stronger effect = lower value",0.966
same,normalized growth,"locus YDL040C, strain nat1, stronger effect = lower value",0.964
same,normalized growth,"locus YDR001C, strain nth1, stronger effect = lower value",0.966
same,normalized growth,"locus YDR069C, strain doa4, stronger effect = lower value",0.96
same,normalized growth,"locus YDR137W, strain rgp1, stronger effect = lower value",1.02
same,normalized growth,"locus YDR159W, strain sac3, stronger effect = lower value",0.968
same,normalized growth,"locus YDR195W, strain ref2",0.948
same,normalized growth,"locus YDR297W, strain sur2, stronger effect = lower value",0.988
same,normalized growth,"locus YDR334W, strain swr1, stronger effect = lower value",0.957
same,normalized growth,"locus YDR335W, strain msn5, stronger effect = lower value",0.976
same,normalized growth,"locus YDR392W, strain spt3, stronger effect = lower value",1.06
same,normalized growth,"locus YEL003W, strain gim4, stronger effect = lower value",0.973
same,normalized growth,"locus YEL037C, strain rad23, stronger effect = lower value",0.974
same,normalized growth,"locus YEL061C, strain CIN8 (second series), stronger effect = lower value",0.976
same,normalized growth,"locus YER015W, strain faa2, stronger effect = lower value",0.995
same,normalized growth,"locus YER016W, strain bim1, stronger effect = lower value",1.03
same,normalized growth,"locus YER111C, strain swi4, stronger effect = lower value",0.971
same,normalized growth,"locus YER155C, strain BEM2 (second series), stronger effect = lower value",0.958
same,normalized growth,"locus YFR010W, strain ubp6, stronger effect = lower value",0.958
same,normalized growth,"locus YGL167C, strain pmr1, stronger effect = lower value",0.957
same,normalized growth,"locus YGL173C, strain kem1, stronger effect = lower value",0.964
same,normalized growth,"locus YGL227W, strain vid30, stronger effect = lower value",0.987
same,normalized growth,"locus YGL240W, strain doc1, stronger effect = lower value",0.966
same,normalized growth,"locus YGL253W, strain hxk2, stronger effect = lower value",1
same,normalized growth,"locus YHR013C, strain ard1, stronger effect = lower value",0.995
same,normalized growth,"locus YHR027C, strain rpn1, stronger effect = lower value",0.993
same,normalized growth,[1],1.02
same,normalized growth,[2],1.01
same,normalized growth,"locus YHR142W, strain chs7, stronger effect = lower value",0.948
same,normalized growth,"locus YJL092W, strain hpr5, stronger effect = lower value",0.964
same,normalized growth,"locus YJL095W, strain BCK1 (second series), stronger effect = lower value",0.967
same,normalized growth,[3],1.02
same,normalized growth,"locus YJL115W, strain asf1, stronger effect = lower value",0.976
same,normalized growth,"locus YJL129C, strain trk1, stronger effect = lower value",0.976
same,normalized growth,"locus YJL154C, strain vps35, stronger effect = lower value",0.951
same,normalized growth,"locus YJL164C, strain tpk1, stronger effect = lower value",1.01
same,normalized growth,"locus YJL166W, strain qcr8, stronger effect = lower value",0.916
same,normalized growth,[4],0.997
same,normalized growth,"locus YKL160W, strain elf1, stronger effect = lower value",0.989
same,normalized growth,"locus YKR026C, strain gcn3, stronger effect = lower value",0.98
same,normalized growth,"locus YKR091W, strain srl3, stronger effect = lower value",0.961
same,normalized growth,"locus YLL001W, strain dnm1, stronger effect = lower value",0.911
same,normalized growth,"locus YLL026W, stronger effect = lower value",0.985
same,normalized growth,"locus YLL041C, strain sdh2, stronger effect = lower value",0.972
same,normalized growth,"locus YLR027C, strain aat2, stronger effect = lower value",0.976
same,normalized growth,[5],1.03
same,normalized growth,"locus YLR221C, strain rsa3, stronger effect = lower value",1.02
same,normalized growth,"locus YLR258W, strain gsy2, stronger effect = lower value",0.987
same,normalized growth,"locus YLR262C, strain YPT6 (second series), stronger effect = lower value",0.943
same,normalized growth,"locus YLR320W, strain mms22, stronger effect = lower value",1
same,normalized growth,"locus YLR342W, strain FKS1, stronger effect = lower value",0.951
same,normalized growth,"locus YLR357W, strain rsc2, stronger effect = lower value",0.966
same,normalized growth,"locus YLR370C, strain arc18, stronger effect = lower value",0.996
same,normalized growth,"locus YLR384C, strain iki3, stronger effect = lower value",0.982
same,normalized growth,"locus YML120C, strain ndi1, stronger effect = lower value",0.969
same,normalized growth,"locus YMR058W, strain fet3, stronger effect = lower value",0.981
same,normalized growth,"locus YMR125W, strain sto1, stronger effect = lower value",0.951
same,normalized growth,"locus YMR129W, stronger effect = lower value",0.993
same,normalized growth,"locus YMR205C, strain PFK2, stronger effect = lower value",0.969
same,normalized growth,"locus YMR231W, strain pep5, stronger effect = lower value",0.96
same,normalized growth,"locus YNL071W, strain lat1, stronger effect = lower value",0.971
same,normalized growth,[6],0.965
same,normalized growth,"locus YNL209W, strain ssb2, stronger effect = lower value",0.997
same,normalized growth,"locus YNL248C, strain rpa49, stronger effect = lower value",1.01
same,normalized growth,"locus YNL322C, strain KRE1 (second series), stronger effect = lower value",0.962
same,normalized growth,"locus YNR049C, strain mso1, stronger effect = lower value",0.984
same,normalized growth,"locus YOR001W, strain rrp6, stronger effect = lower value",0.976
same,normalized growth,"locus YOR070C, strain gyp1, stronger effect = lower value",0.997
same,normalized growth,"locus YOR080W, strain dia2, stronger effect = lower value",0.948
same,normalized growth,"locus YOR083W, strain WHI5, stronger effect = lower value",0.968
same,normalized growth,"locus YOR106W, strain vam3, stronger effect = lower value",0.933
same,normalized growth,[7],1.01
same,normalized growth,"locus YOR265W, strain rbl2, stronger effect = lower value",0.986
same,normalized growth,"locus YOR270C, strain vph1, stronger effect = lower value",0.955
same,normalized growth,"locus YOR290C, strain snf2, stronger effect = lower value",1.02
same,normalized growth,"locus YPL051W, strain arl3, stronger effect = lower value",1.01
same,normalized growth,"locus YPL078C, strain atp4, stronger effect = lower value",0.928
same,normalized growth,"locus YPL106C, strain sse1, stronger effect = lower value",0.981
same,normalized growth,"locus YPL240C, strain hsp82, stronger effect = lower value",0.98
same,normalized growth,[8],1.01
COc1ccc(Nc2nc(NC(=O)Nc3ccc(Cl)cc3)n[nH]2)cc1,normalized growth,"locus YAR019C, strain CDC15, stronger effect = lower value",0.996
same,normalized growth,"locus YBL105C, strain PKC1, stronger effect = lower value",0.994
same,normalized growth,"locus YBR135W, strain CKS1, stronger effect = lower value",1
same,normalized growth,"locus YBR136W, strain MEC1, stronger effect = lower value",0.992
same,normalized growth,"locus YBR160W, strain CDC28, stronger effect = lower value",1
same,normalized growth,"locus YDL017W, strain CDC7, stronger effect = lower value",1
same,normalized growth,"locus YDL028C, strain MPS1, stronger effect = lower value",0.986
same,normalized growth,"locus YDL101C, strain DUN1, stronger effect = lower value",1
same,normalized growth,"locus YDL108W, strain KIN28, stronger effect = lower value",0.982
same,normalized growth,"locus YDL132W, strain cdc53, stronger effect = lower value",0.99
same,normalized growth,"locus YDL214C, strain PRR2, stronger effect = lower value",0.867
same,normalized growth,"locus YDR052C, strain DBF4, stronger effect = lower value",1
same,normalized growth,"locus YDR054C, strain cdc34, stronger effect = lower value",1
same,normalized growth,"locus YDR226W, strain ADK1, stronger effect = lower value",0.994
same,normalized growth,"locus YDR477W, strain SNF1, stronger effect = lower value",0.809
same,normalized growth,"locus YER123W, strain YCK3, stronger effect = lower value",0.715
same,normalized growth,"locus YER133W, strain GLC7, stronger effect = lower value",0.757
same,normalized growth,"locus YFL009W, strain cdc4, stronger effect = lower value",0.994
same,normalized growth,"locus YFL029C, strain CAK1, stronger effect = lower value",0.998
same,normalized growth,"locus YFR003C, strain YPI1, stronger effect = lower value",0.996
same,normalized growth,"locus YFR019W, strain FAB1, stronger effect = lower value",0.866
same,normalized growth,"locus YFR028C, strain CDC14, stronger effect = lower value",0.988
same,normalized growth,"locus YGR040W, strain KSS1, stronger effect = lower value",0.789
same,normalized growth,"locus YGR052W, strain FMP48, stronger effect = lower value",0.788
same,normalized growth,"locus YGR092W, strain DBF2, stronger effect = lower value",0.793
same,normalized growth,[1],0.887
same,normalized growth,[2],0.893
same,normalized growth,"locus YHR082C, strain KSP1, stronger effect = lower value",0.868
same,normalized growth,"locus YHR205W, strain SCH9, stronger effect = lower value",0.842
same,normalized growth,"locus YIL147C, strain SLN1, stronger effect = lower value",0.979
same,normalized growth,[3],0.861
same,normalized growth,"locus YJL128C, strain PBS2, stronger effect = lower value",0.957
same,normalized growth,"locus YJL157C, strain FAR1, stronger effect = lower value",0.88
same,normalized growth,"locus YJR016C, strain ILV3, stronger effect = lower value",0.991
same,normalized growth,"locus YJR066W, strain TOR1 (second series), stronger effect = lower value",0.758
same,normalized growth,[4],0.929
same,normalized growth,"locus YKL048C, strain ELM1, stronger effect = lower value",0.854
same,normalized growth,"locus YKL067W, strain YNK1, stronger effect = lower value",0.876
same,normalized growth,"locus YKL101W, strain HSL1, stronger effect = lower value",0.83
same,normalized growth,"locus YKL193C, strain SDS22, stronger effect = lower value",0.991
same,normalized growth,"locus YKL203C, strain TOR2, stronger effect = lower value",0.892
same,normalized growth,[5],0.813 (active)
same,normalized growth,"locus YLR133W, strain CKI1, stronger effect = lower value",0.795
same,normalized growth,"locus YLR403W, strain SFP1, stronger effect = lower value",0.742
same,normalized growth,"locus YML070W, strain DAK1, stronger effect = lower value",0.846
same,normalized growth,"locus YMR001C, strain CDC5, stronger effect = lower value",1
same,normalized growth,"locus YMR205C, strain PFK2 (second series), stronger effect = lower value",0.782
same,normalized growth,"locus YMR277W, strain FCP1, stronger effect = lower value",0.991
same,normalized growth,"locus YNL006W, strain LST8, stronger effect = lower value",1.02
same,normalized growth,"locus YNL020C, strain ARK1, stronger effect = lower value",0.811
same,normalized growth,"locus YNL161W, strain CBK1, stronger effect = lower value",0.998
same,normalized growth,[6],0.763
same,normalized growth,"locus YNL207W, strain RIO2, stronger effect = lower value",0.992
same,normalized growth,"locus YNL222W, strain SSU72, stronger effect = lower value",0.993
same,normalized growth,"locus YNL307C, strain MCK1 (second series), stronger effect = lower value",0.832
same,normalized growth,"locus YOL078W, strain AVO1, stronger effect = lower value",0.991
same,normalized growth,"locus YOL136C, strain PFK27, stronger effect = lower value",0.848
same,normalized growth,"locus YOR061W, strain CKA2, stronger effect = lower value",0.741
same,normalized growth,"locus YOR119C, strain RIO1, stronger effect = lower value",0.853
same,normalized growth,[7],0.94
same,normalized growth,"locus YOR329C, strain SCD5, stronger effect = lower value",1
same,normalized growth,"locus YPL031C, strain PHO85, stronger effect = lower value",0.749
same,normalized growth,"locus YPL153C, strain RAD53, stronger effect = lower value",0.756
same,normalized growth,"locus YPL204W, strain HRR25, stronger effect = lower value",0.795
same,normalized growth,"locus YPL209C, strain IPL1, stronger effect = lower value",0.996
same,normalized growth,[8],0.797 (active)
same,normalized growth,"locus YPR025C, strain CCL1, stronger effect = lower value",0.99
same,normalized growth,"locus YPR106W, strain ISR1, stronger effect = lower value",0.991
same,normalized growth,"locus YPR111W, strain DBF20, stronger effect = lower value",0.981
same,normalized growth,"strain NNK1, stronger effect = lower value",0.99
same,normalized growth,"strain TSCII, stronger effect = lower value",1
